# Data taken from ChEMBL document CHEMBL3988442, “University of Dundee, Small-Polar-MMV Screening Library” (2021).
# About 960 (1.5%) of roughly 66,000 compounds showed an effect of 50% or more. This excerpt belongs to a sample that is enriched for strong results.
# Tested on: Trypanosoma brucei
# Assay: Trypanosoma brucei 72 hour study
# Type: functional, organism-based
# Design: scale not given: in the data most compounds retested in dose-response had high values
structure (smiles),measurement,setting,value
CC(C)COc1cncc(N2CCCN(c3ncccn3)CC2)n1,Percent Effect,"30.3 µM, […]",-75.77%
CNC(=O)CN(C)c1cncc(OCC(C)C)n1,Percent Effect,"30 µM, 30.03 µM",-18.74%
CC(C)COc1cncc(N(C)C2CCN(c3ncccn3)CC2)n1,Percent Effect,"30.3 µM, […]",90.23%
CN(C)CCOCc1nnc2n1CCN(Cc1cccs1)CC2.O=C(O)C(F)(F)F.O=C(O)C(F)(F)F,Percent Effect,"30.3 µM, […]",-17.71%
Br.Cc1ccccc1OC1CCN(CC(=O)Nc2ccn(C)n2)CC1,Percent Effect,"30.3 µM, […]",12.28%
Cc1ccccc1N1CC2(CCN(S(=O)(=O)c3ccccc3)C2)CC1=O (stereo not drawn),Percent Effect,"30.3 µM, […]",11.6%
CCOc1cc2c(cc1CN1CCC3(CC1)CNC(=O)C3)CCC2,Percent Effect,"30.3 µM, […]",-17.68%
CCOc1cc(Cl)c(CN2CCC3(CCCNC3=O)C2)cc1OC (stereo not drawn),Percent Effect,"30.3 µM, […]",-16.79%
CCOc1cc2c(cc1CN1CCC3(CCCNC3=O)C1)CCC2 (stereo not drawn),Percent Effect,"30.3 µM, […]",98.93%
O=C(N1CCCC1)N1CCC2(CCN(Cc3ccccn3)C2=O)C1.O=C(O)C(F)(F)F (stereo not drawn),Percent Effect,"30 µM, 30.03 µM",-20.49%
CC(O)c1cccc(Nc2nc(NCCO)c3ccccc3n2)c1 (stereo not drawn),Percent Effect,"30 µM, 30.03 µM",5.503%
CCN(CC)c1nc(Nc2cccc(C(=O)O)c2)nc2ccccc12,Percent Effect,"30 µM, 30.03 µM",-36.54%
CCN(CC)c1nc(Nc2cccc(C(C)O)c2)nc2ccccc12 (stereo not drawn),Percent Effect,"30 µM, 30.03 µM",78.38%
O=C(O)C(F)(F)F.O=C1NC2(CCN(C(=O)N3CCOCC3)CC2)CC1c1cccnc1 (stereo not drawn),Percent Effect,"30 µM, 30.03 µM",-17.56%
CN1CCOC(CNCc2coc(-c3ccccc3Cl)n2)C1 (stereo not drawn),Percent Effect,"30.3 µM, […]",54.4%
same,Percent Effect,"10 mM, 10 mM as filed; unlikely as a test dose",-73.24%
CN1CCOC(CNCc2coc(-c3cccc(Cl)c3)n2)C1 (stereo not drawn),Percent Effect,"30.3 µM, […]",98.76%
same,Percent Effect,"10 mM, 10 mM as filed; unlikely as a test dose",-110.4%
CN1CCOC(CNCc2coc(-c3ccccc3)n2)C1 (stereo not drawn),Percent Effect,"30 µM, 30.03 µM",-39%
CN1CCOC(CNCc2coc(-c3cccs3)n2)C1 (stereo not drawn),Percent Effect,"30 µM, 30.03 µM",-23.33%
CN(C)CC1CN(Cc2coc(-c3ccccc3)n2)CCO1 (stereo not drawn),Percent Effect,10 µM,-12.24%
same,Percent Effect,"30.3 µM, […]",1.121%
CN(C)CC1CN(Cc2coc(-c3ccc(Cl)cc3)n2)CCO1 (stereo not drawn),Percent Effect,10 µM,-46.52%
same,Percent Effect,"30.3 µM, […]",62.36%
CN1CCOC(CNC(=O)Cc2coc(-c3ccccc3)n2)C1 (stereo not drawn),Percent Effect,"30.3 µM, […]",-0.1289%
same,Percent Effect,"10 mM, 10 mM as filed; unlikely as a test dose",-18.77%
CN(C)CC1CN(Cc2coc(-c3ccccc3Cl)n2)CCO1 (stereo not drawn),Percent Effect,"30 µM, 30.03 µM",-2.77%
CN1CCOC(CNCc2coc(-c3cccc(F)c3)n2)C1 (stereo not drawn),Percent Effect,"30.3 µM, […]",41.18%
same,Percent Effect,"10 mM, 10 mM as filed; unlikely as a test dose",-36.07%
CN1CCOC(CNCc2c(Cl)nc3ccccn23)C1 (stereo not drawn),Percent Effect,"30 µM, 30.03 µM",-12.37%
Cc1ccc(-c2nc(CNCC3CN(C)CCO3)co2)cc1 (stereo not drawn),Percent Effect,"30.3 µM, […]",93.13%
same,Percent Effect,"10 mM, 10 mM as filed; unlikely as a test dose",-9.822%
Cc1ccc(-c2nc(CN3CCOC(CN(C)C)C3)co2)cc1 (stereo not drawn),Percent Effect,10 µM,5.738%
same,Percent Effect,"30.3 µM, […]",-1.882%
CCCS(=O)(=O)N1C[C@H]2C[C@H](C(=O)N3CCOCC3)[C@@H](C1)O2,Percent Effect,"30.3 µM, […]",-5.473%
CN(C)CCOCc1nnc2n1CCN(Cc1ccc(F)cc1)CC2.O=C(O)C(F)(F)F.O=C(O)C(F)(F)F,Percent Effect,"30.3 µM, […]",-11.21%
O=C(O)C(F)(F)F.O=C(c1ccco1)N1C[C@H]2CCCN(Cc3ccoc3)[C@H]2C1,Percent Effect,"30 µM, 30.03 µM",-0.7502%
CC1c2ncc(Cn3cncn3)n2CCN1CC1CCOCC1.O=C(O)C(F)(F)F (stereo not drawn),Percent Effect,"30.3 µM, […]",-11%
Fc1cccnc1N1CCOCC2(CCCN(c3nncs3)C2)C1.O=C(O)C(F)(F)F (stereo not drawn),Percent Effect,"30 µM, 30.03 µM",36.62%
CCN(CC)C(=O)CN1CCc2c(nc(C3CCNCC3)nc2NC)C1.Cl,Percent Effect,"30.3 µM, […]",-24.06%
CCn1cc(N2Cc3nc(N4CCC(C)CC4)ncc3C2=O)cn1,Percent Effect,"30.3 µM, […]",-21.22%
Cc1ccc(-c2nc(CNCC3CN(C)CCO3)cs2)o1 (stereo not drawn),Percent Effect,"30.3 µM, […]",4.391%
Cc1ccc(-c2nc(CNC3CCc4ncnn4C3)co2)c(C)c1 (stereo not drawn),Percent Effect,"30 µM, 30.03 µM",30.05%
CN1CCOC(CNCc2nc(-c3ccoc3)no2)C1 (stereo not drawn),Percent Effect,"30 µM, 30.03 µM",-7.602%
Cc1ccc(-c2nc(CNCC3CN(C)CCO3)co2)c(C)c1 (stereo not drawn),Percent Effect,"30.3 µM, […]",99.99%
same,Percent Effect,"10 mM, 10 mM as filed; unlikely as a test dose",61.89%
CN1CCOC(CNCc2coc(-c3ccc(Cl)cc3)n2)C1 (stereo not drawn),Percent Effect,"30.3 µM, […]",99.53%
same,Percent Effect,"10 mM, 10 mM as filed; unlikely as a test dose",19.14%
CN1CCOC(CNCc2csc(C3CCCC3)n2)C1 (stereo not drawn),Percent Effect,10 µM,-49.15%
CN(C)CCCN(Cc1cnn(C)c1)Cc1ccco1.O=C(O)CC(O)(CC(=O)O)C(=O)O,Percent Effect,"30.3 µM, […]",-23.52%
O=C(O)C(F)(F)F.O=C(O)C(F)(F)F.c1cncc(CN2Cc3nccn3CC(Cn3cccn3)C2)c1 (stereo not drawn),Percent Effect,"30.3 µM, […]",-81.67%
Cc1cc(-c2cnc(N3CCSCC3)nc2C(C)C)on1,Percent Effect,"30.3 µM, […]",-15.33%
Cc1noc(C)c1CN1CCOCC12CCN(c1cnccn1)CC2.O=C(O)C(F)(F)F,Percent Effect,"30.3 µM, […]",-24.7%
Cc1ccccc1NC(=O)Nc1cc(N2CCCC2)ncn1,Percent Effect,"30.3 µM, […]",-35.39%
Cc1nc(C)c(C(=O)Nc2cc(N3CCC(C)CC3)ncn2)s1,Percent Effect,"30.3 µM, […]",-16.43%
CC1CCN(c2cc(NC(=O)C3CC3)ncn2)CC1,Percent Effect,"30.3 µM, […]",71.79%
COc1ccc(-c2csc3c2c(N)nc(=O)n3CCCN(C)C)cc1,Percent Effect,"30 µM, 30.03 µM",-33.83%
CN(C)C(=O)C1CCN(Cc2csc(C(C)(C)C)n2)CC1,Percent Effect,10 µM,-5.321%
CCOC(=O)C1CCN(Cc2csc(C(C)(C)C)n2)CC1,Percent Effect,"30 µM, 30.03 µM",96.9%
CCCNC(=O)C1CCN(Cc2csc(C(C)(C)C)n2)CC1,Percent Effect,"30 µM, 30.03 µM",-44.58%
CC(=O)Nc1cccc(CN2CCCC2C(=O)Nc2nccs2)c1 (stereo not drawn),Percent Effect,"30.3 µM, […]",-3.044%
O=C(Nc1nccs1)C1CCCN1Cc1ccccn1 (stereo not drawn),Percent Effect,"30.3 µM, […]",98.2%
CCNc1ccnc(CN2CCCC2C(=O)Nc2nccs2)c1 (stereo not drawn),Percent Effect,"30.3 µM, […]",28.37%
O=C(NC[C@]12COC[C@H]1CN(Cc1cccs1)C2)c1ccsc1.O=C(O)C(F)(F)F,Percent Effect,"30 µM, 30.03 µM",48.3%
O=C(O)C(F)(F)F.c1csc(CN2CCn3c(Cn4cncn4)cnc3C2)c1,Percent Effect,"30.3 µM, […]",-144.4%
CC1=N[C@@]2(CC[C@@H]3CN(CC4CC4)C[C@@H]32)C(=O)N1CC1CC1.O=C(O)C(F)(F)F,Percent Effect,"30.3 µM, […]",-38.25%
Cc1cnn(CCNCc2nnc(-c3occc3C)o2)c1,Percent Effect,10 µM,-38.66%
O=C(O)C(F)(F)F.O=C(O)C(F)(F)F.c1cnc(N2CCCC3(CCN(c4ncccn4)C3)C2)nc1 (stereo not drawn),Percent Effect,"30 µM, 30.03 µM",-31.26%
O=C(O)C(F)(F)F.c1cnc(N2CCC3(CCN(CC4CCOC4)CC3)C2)nc1 (stereo not drawn),Percent Effect,"30 µM, 30.03 µM",-13.94%
CN1CCC2(CCCN(c3nccc(C(F)(F)F)n3)C2)CC1.O=C(O)C(F)(F)F,Percent Effect,"30.3 µM, […]",3.781%
CC(C)CN1C(=O)C2(CCN(CC3CCOCC3)C2)c2ccccc21.O=C(O)C(F)(F)F (stereo not drawn),Percent Effect,"30.3 µM, […]",-1.145%
O=C(O)C(F)(F)F.O=C1CC2(CCN(CC3CCOC3)CC2)c2ccccc2N1CC1CC1 (stereo not drawn),Percent Effect,"30.3 µM, […]",-4.569%
CC(C)N1CCC2(CCCN(c3nccc(C(F)(F)F)n3)C2)CC1.O=C(O)C(F)(F)F,Percent Effect,"30.3 µM, […]",63.32%
O=C(O)C(F)(F)F.c1cnc(N2CC3(CCN(CC4CCOC4)CC3)c3ccccc32)nc1 (stereo not drawn),Percent Effect,"30 µM, 30.03 µM",-50.98%
O=C(O)C(F)(F)F.O=C(O)C(F)(F)F.c1cnc(N2CCC3(CCN(CC4CCOC4)CC3)CC2)nc1 (stereo not drawn),Percent Effect,"30 µM, 30.03 µM",-26.62%
O=C(O)C(F)(F)F.c1cnc(N2CCCC3(CCN(CC4CCOC4)CC3)C2)nc1 (stereo not drawn),Percent Effect,"30 µM, 30.03 µM",56.13%
Cc1ccc(CN2CCC3(C2)C(=O)N(CC2CC2)c2ccccc23)s1.O=C(O)C(F)(F)F (stereo not drawn),Percent Effect,"30.3 µM, […]",92.57%
O=C(O)C(F)(F)F.O=C(O)C(F)(F)F.OCCN1CC2(CCN(CC3CC3)CC2)c2ccccc21,Percent Effect,"30 µM, 30.03 µM",101.2%
Cc1ccc(CN2CCC3(C2)C(=O)N(CC(N)=O)c2ccccc23)s1 (stereo not drawn),Percent Effect,"30 µM, 30.03 µM",-6.982%
CNC(=O)COC1COC2(CCN(Cc3cccnc3OC)CC2)C1.O=C(O)C(F)(F)F (stereo not drawn),Percent Effect,"30.3 µM, […]",-30.72%
Cn1ncc2c1CCCC2NCc1cccc(OC2CCCC2)c1 (stereo not drawn),Percent Effect,"30.3 µM, […]",65.11%
Cc1cc2c(=O)n(CC(=O)N3CCn4cccc4C3C(C)C)cnc2s1 (stereo not drawn),Percent Effect,"30.3 µM, […]",-7.761%
CN1CCC2(CC1)CN(C(=O)c1cnccn1)Cc1ccccc12.O=C(O)C(F)(F)F,Percent Effect,"30 µM, 30.03 µM",-7.96%
O=C(NCc1ccnc(C2CCCOC2)n1)c1cccs1 (stereo not drawn),Percent Effect,"30.3 µM, […]",-2.313%
Cc1ccsc1CN1CCC(n2cc(C(O)c3ccccc3)nn2)CC1 (stereo not drawn),Percent Effect,"30.3 µM, […]",-15.95%
CCC(C)N(Cc1ccsc1)C(=O)c1ccc2[nH]nnc2c1 (stereo not drawn),Percent Effect,"30 µM, 30.03 µM",2.149%
O=C(NCCc1nnc2n1CCC2)NCC1(c2ccccc2)CC1,Percent Effect,"30.3 µM, […]",3.515%
CNc1cc(C)nc(N2C[C@@H](C(=O)O)[C@H](C3CC3)C2)n1,Percent Effect,"30 µM, 30.03 µM",-4.016%
COc1cc(CN[C@@H]2COC[C@H]2Cc2cc(C)no2)cc(OC)c1.O=C(O)CC(O)(CC(=O)O)C(=O)O,Percent Effect,"30.3 µM, […]",16.22%
CC(=O)NCc1nc(CCOc2ccc(Cl)cc2)no1,Percent Effect,"30 µM, 30.03 µM",-81.13%
CS(=O)(=O)NCC1CCCN(C(=O)c2cc3ccccc3o2)C1 (stereo not drawn),Percent Effect,"30.3 µM, […]",1.962%
COC(=O)c1ccc2c(-c3ccnc(NCCO)n3)c[nH]c2c1,Percent Effect,"30.3 µM, […]",8.363%
Cc1n[nH]cc1CNC1(c2ccc(F)cc2)CCCC1,Percent Effect,"30.3 µM, […]",-110.9%
c1cc(-c2n[nH]c(CNc3nnc(C4CC4)o3)n2)ccn1,Percent Effect,"30.3 µM, […]",0.7676%
CNC(=O)[C@@]12CCO[C@@H]1CCN(Cc1ccc3c(c1)OCO3)C2.O=C(O)C(F)(F)F,Percent Effect,"30.3 µM, […]",-39.27%
Cc1ccc(C)c(OCc2nnc(SCC3CCCN(C)C3)o2)c1 (stereo not drawn),Percent Effect,"30.3 µM, […]",77.52%
Cc1nc(N2CCCC(N3CCCC3)C2)c2cnn(C)c2n1 (stereo not drawn),Percent Effect,"30 µM, 30.03 µM",50.19%
CCOc1ncccc1CNC(=O)NC1CCOc2ccccc21 (stereo not drawn),Percent Effect,"30.3 µM, […]",-12.87%
